Records with an inconclusive call do not appear. A call without a number means that no potency is given here. Calls of active or inactive are those of the source. Calls follow the shape of the dose curve; as a rule, active = well fitted cell-killing curve with a large enough effect; inconclusive = small, poorly fitted or top-dose-only effect, or effect the other way; inactive = no such curve, though single readings can be large or run the other way.
Potency is read from the fitted curve at half-maximal effect.

The experiment is described as follows: Quantitative High-Throughput drug screen in 47 multiple myeloma cell lines against the NCATS MIPE library collection: LP1_DSMZ cell viability assay (AID 1918982). Also: nearly all actives have a fitted effect of over 35% in size. The note with it: LP1 myeloma viability, CellTiter-Glo ATP luminescence, 48 h; series mostly up to 45.8 µM. From the text:
PI: Beverly A. Mock Ph.D.
Laboratory of Cancer Biology and Genetics,
Center for Cancer Research, National Cancer Institute,
National Institute of Health, Bethesda, Maryland
Drug resistance and disease progression are common in multiple myeloma (MM) patients, underscoring the need for new therapeutic combinations. […] We hypothesized that effective combinations would reduce MYC expression and enhance p16 activity. […] These preclinical data identify potentially useful drug combinations for evaluation in drug-resistant MM and reveal potential mechanisms of combined drug sensitivity.
Described herein is the primary MIPE qHTS used to cherrypick compounds. Validated compounds were then further tested for potential synergistic activiy.
[1] Peat TJ, Gaikwad SM, Dubois W, Gyabaah-Kessie N, Zhang S, Gorjifard S, Phyo Z, Andres M, Hughitt VK, Simpson RM, Miller MA, Girvin AT, Taylor A, Williams D, D'Antonio N, Zhang Y, Rajagopalan A, Flietner E, Wilson K, Zhang X, Shinn P, Klumpp-Thomas C, McKnight C, Itkin Z, Chen L, Kazandijian D, Zhang J, Michalowski AM, Simmons JK, Keats J, Thomas CJ, Mock BA. Drug combinations identified by high-throughput screening promote cell cycle transition and upregulate Smad pathways in myeloma. Cancer Lett. 2023 Aug 1;568:216284. doi: 10.1016/j.canlet.2023.216284. Epub 2023 Jun 24. PMID: 37356470; PMCID: PMC10408729.
SEQUENCE No. (e.g., 1, 2, 3, etc.); […] (e.g., Cells, Incubation, Reagent, etc.); VALUE and DESCRIPTION.
1; Cells; 5 uL; white, solid bottom 1536-well Greiner assay plate.
2; Compounds; 23 nL; Kalypsis pin tool (Wako USA) equipped with a 1536-well pin head to transfer to the assay plates.
3; Incubation; 48 hours; 37C incubation.
4; Reagent;5uL; CellTiter Glo (Promega).
5; Detector; 425V; Luminescence; Viewlux PerkinElmer.
NOTES (numbers refer to Sequence numbers above)
1. The cell-based screening methods employed in this study were like those previously published. Briefly, the corresponding myeloma cell lines were screened in 1,536-well plates with 500 cells, 5-uL per well for inhibition of cell viability (assessed by measuring ATP levels with CellTiterGlo).
2. NCATS MIPE 4.0 library of approved and investigational drugs were added using the Kalypsis pin tool. Wells treated with DMSO only for 100% viability and media only for 0% viability were used as controls.
3. The assay plates were covered and incubated for 48 hours in a 37C, 5% CO2 incubator with controlled humidity.
4. After 48 hours, CellTilter-GloTM luminescent substrate mix (Promega) reagent was added to the assay plate and plates we incubated for 5 min at room temperature.
5. Signal was measured as median relative luminescence units on a ViewLux (PerkinElmer) multiplate reader.
[1] Heske CM, Davis MI, Baumgart JT, Wilson K, Gormally MV, Chen L, Zhang X, Ceribelli M, Duveau DY, Guha R, Ferrer M, Arnaldez FI, Ji J, Tran HL, Zhang Y, Mendoza A, Helman LJ, Thomas CJ. Matrix Screen Identifies Synergistic Combination of PARP Inhibitors and Nicotinamide Phosphoribosyltransferase (NAMPT) Inhibitors in Ewing Sarcoma. Clin Cancer Res. 2017 Dec 1;23(23):7301-7311. doi: 10.1158/1078-0432.CCR-17-1121. Epub 2017 Sep 12. PMID: 28899971; PMCID: PMC6636827.
As to `Cc1cnc(Nc2cccc(CN3CCOCC3)c2)nc1Nc1cccc(S(=O)(=O)NC(C)(C)C)c1`, the Potency is 14.8 µM (active). In the case of `COc1cc(C=CC(=O)O)ccc1O`, the Potency entry is “inactive”.

With `C[C@@H]1[C@H](C)CC[C@]2(C(=O)O)CC[C@]3(C)C(=CC[C@@H]4[C@@]5(C)CC[C@H](O)C(C)(C)[C@H]5CC[C@]43C)[C@@H]12`, the Potency was 48.1 µM (active).

As for `COC(=O)N1CCN(Cc2cccc(NC(=O)Nc3ccc(C)nc3)c2F)CC1`, the Potency was 16.6 µM (active).

Take `C=C1c2cccc(O)c2C(O)=C2C(=O)[C@@]3(O)C(O)=C(C(N)=O)C(=O)[C@@H](N(C)C)[C@@H]3[C@@H](O)[C@H]12`: the Potency was 23.5 µM (active). `Cc1ccc(NC(=O)Nc2cc(C(F)(F)F)ccc2F)cc1Nc1ccc2c(c1)NC(=O)C2=Cc1ccc[nH]1`: the Potency was 26.4 µM (active). `NC(N)=Nc1nc(CSCCC(N)=NS(N)(=O)=O)cs1`: the Potency result was “inactive”. Regarding `COc1cc2ncn(-c3cc(OCc4ccccc4S(C)(=O)=O)c(C#N)s3)c2cc1OC`, the Potency entry was “inactive”. In the case of `CO[C@H]1/C=C\O[C@@]2(C)Oc3c(C)c(O)c4c(O)c(c(C=NN5CCN(C6CCCC6)CC5)c(O)c4c3C2=O)NC(=O)C(C)=CC=C[C@H](C)[C@H](O)[C@@H](C)[C@@H](O)[C@@H](C)[C@H](OC(C)=O)[C@H]1C`, the Potency was 1.87 µM (active).

In the case of `COc1c(C)c2c(c(O)c1CC=C(C)CCC(=O)OCCN1CCOCC1)C(=O)OC2`, the Potency is 6.62 µM (active).

For the compound `NC(=O)c1ncn([C@@H]2O[C@H](CO)[C@@H](O)[C@@H]2O)n1`, the Potency entry is “inactive”.

In the case of `CC1(C)OC2CC3C4CC(F)C5=CC(=O)C=CC5(C)C4C(O)CC3(C)[C@]2(C(=O)CO)O1` (stereo not given in full), the Potency was 0.0023 µM (active). The figure for `N#CC(c1ccnc(NCCc2cccnc2)n1)c1nc2ccccc2s1` (stereo not given) is 18.7 µM (active). Turning to `O=C(CO)N1CCC(c2[nH]nc(-c3ccc(Cl)cc3)c2-c2ccncn2)CC1`, the Potency result was “inactive”. In the case of `COc1cc(CNC(=O)CCCCC=CC(C)C)ccc1O`, the Potency result was “inactive”. With `O=c1[nH]c(=O)n([C@H]2C[C@@H](O)[C@@H](CO)O2)cc1C(F)(F)F`, the Potency entry is “inactive”. The entry for `CNC(=O)[C@H](CC1=CN=C2C=CCC=C12)NC(=O)[C@@H](CC(=O)NO)CC(C)C` is “inactive”.

`N#CC(=C1Nc2ccccc2S1)c1ccnc(OCc2ccc(CN3CCOCC3)cc2)n1`: the Potency is 20.9 µM (active).

Consider `CC[C@H](C=C[C@@H](C)[C@H]1CC[C@H]2[C@@H]3CC=C4C[C@@H](O)CC[C@]4(C)[C@@H]3CC[C@]12C)C(C)C`, for which the Potency entry is “inactive”.

Turning to `CC(=O)Nc1cccc(-n2c(=O)n(C3CC3)c(=O)c3c(Nc4ccc(I)cc4F)n(C)c(=O)c(C)c32)c1`, the Potency result is “inactive”. Next, `CCCCc1ccc(NS(=O)(=O)c2ccc(C)c(C(=O)N3CCN(c4cccc(C)c4C)CC3)c2)cc1`: 23.5 µM (active). The figure for `CC(=O)NCCC(=O)N[C@@H](CCC(N)=O)C(=O)N[C@@H](CO)C(=O)N[C@@H](CCC(N)=O)C(=O)N[C@@H](CCC(N)=O)C(=O)N[C@H](C(=O)N[C@@H](Cc1ccccc1)C(=O)N[C@]1(C)CCCCCCC=CCCC[C@@](C)(C(=O)N[C@@H](CCC(N)=O)C(=O)N[C@@H](CC(N)=O)C(N)=O)NC(=O)[C@H](CC(C)C)NC(=O)[C@H](CC(C)C)NC(=O)[C@@H](CCCNC(=N)N)NC(=O)[C@H](Cc2c[nH]c3ccccc23)NC(=O)[C@H](CC(C)C)NC(=O)[C@H](CC(N)=O)NC1=O)[C@H](C)O` is 20.9 µM (active); for `Fc1ccc(C(c2ccc(F)cc2)N2CCN(CC=Cc3ccccc3)CC2)cc1` it is 16.6 µM (active). On to `COc1ccc(Cn2ccc3ccc(C(=O)NO)cc32)cc1`, for which the Potency is 16.6 µM (active). Next, `CCC[C@H](Nc1nc(-c2ccc(NC(=O)NCC)c(OC)c2)ncc1C)c1cccnc1`: 0.0187 µM (active); `C[C@@]1(c2cc(-c3cncnc3)c(F)cc2F)CCSC(N)=N1`: “inactive”. Next, `CC(C)CNc1ccnc(NCc2csc(-c3ccccc3)n2)n1`: 11.8 µM (active); `C[C@@H]1O[C@@H](O[C@H]2CC[C@@]3(C)[C@H](CC[C@@H]4[C@H]3C[C@@H](O)[C@]3(C)[C@@H](C5=CC(=O)OC5)CC[C@]43O)C2)C[C@H](O)[C@@H]1O[C@H]1C[C@H](O)[C@H](O[C@H]2C[C@H](O)[C@@H](O)[C@@H](C)O2)[C@H](C)O1` (stereo in doubt): 0.121 µM (active). Next, `Cc1cc2nc3c(=O)[nH]c(=O)nc-3n(CC(O)C(O)C(O)CO)c2cc1C` (stereo not given): “inactive”; `Cc1nc(C(=O)NCC(=O)O)c(O)c2ccc(Oc3ccccc3)cc12`: “inactive”. In the case of `Cc1csc(-c2nnc(Nc3ccc(Oc4ncccc4-c4ccnc(N)n4)cc3)c3ccccc23)c1`, the Potency was 20.9 µM (active).

In the case of `C=C[C@@H]1CN2CCC1C[C@@H]2C(O)c1ccnc2ccc(OC)cc12` (stereo not given in full), the Potency entry was “inactive”. With `Cc1ccc2c(=O)c3cccc(CC(=O)O)c3oc2c1C`, the Potency entry is “inactive”. The entry for `CC(C)(CO)[C@@H](O)C(=O)NCCC(=O)O` is “inactive”; for `O=C(O)C1=CO[C@@H](O[C@@H]2O[C@H](CO)[C@H](O)[C@H](O)[C@H]2O)[C@@H]2C(CO)=CC[C@H]12` it is “inactive”.

In the case of `Cc1c(C(=O)Nc2ccc(N3C[C@@H](C)O[C@@H](C)C3)nc2)cccc1-c1ccc(OC(F)(F)F)cc1`, the Potency was 9.35 µM (active). The figure for `C[C@@H](NC(=O)c1ncnc(N)c1Cl)c1ncc(C(=O)Nc2cc(C(F)(F)F)c(Cl)cn2)s1` is 4.69 µM (active). On to `CS(=O)(=O)c1ccc(C2=C(c3ccccc3)C(=O)OC2)cc1`, for which the Potency entry is “inactive”. Consider `COC(=O)[C@H](c1ccccc1Cl)N1CCc2sccc2C1`, for which the Potency entry was “inactive”.

For the compound `CC[C@H](C)C(=O)O[C@H]1C[C@H](O)C=C2C=C[C@H](C)[C@H](CC[C@@H](O)C[C@@H](O)CC(=O)O)[C@H]21`, the Potency entry was “inactive”.

The values are drawn from PubChem BioAssay (NCATS).
